Data published in PubChem BioAssay (NCATS).
Records with an inconclusive call do not appear. Unmarked numbers belong to inactive results. The call rests on the fitted dose curve; in most records, active means well fitted inhibition curve with a large enough effect; inconclusive means small, poorly fitted or top-dose-only effect; inactive means flat fitted curve, though single readings scatter.

What follows are molecules tested on KB-3-1 (assay: Cytotoxic Profiling of Annotated Libraries Using Quantitative High-Throughput Screening (AID 1296008; further: nearly all actives have a fitted effect of over 60% in size)). Settings: Five cell lines viability, CellTiter-Glo ATP luminescence, 48-72 h; max response: active compounds read low.
Text: Cell-based phenotypic screening is a commonly used approach to discover biological pathways, novel drug targets, chemical probes and high-quality hit-to-lead molecules. Many hits identified from high-throughput screening campaign are ruled out through a series of follow-up potency, selectivity/specificity, and cytotoxicity assays. Prioritization of molecules with little or no cytotoxicity for a more in-depth downstream evaluation influence the future direction of projects, so cytotoxicity profiling of the screening libraries at early stage is essential for increasing the likelihood of candidate success. […] For the annotated library, we also examined the primary targets and mechanistic pathways regularly associated with cell death. To our knowledge, this is the first study to use high-throughput screening to profile large libraries for cytotoxicity assessment in both normal and cancer cell lines. In summary, the results generated here constitutes a valuable resource for the scientific community and provides insight on identifying cytotoxic compounds with particular mechanisms of action, and prioritizing compounds with suitable cytotoxicity profile for further evaluation.
A pintool (Kalypsys) was used to transfer 23 nL of compound solution to the 1536-well assay plates. After 48 or 72 hr incubation at 37 degree Celsius, 5% CO2 and 95% humidity, 2.5 uL of CellTiter-Glo (Promega) was dispensed into each well using a dispenser (Aspect Automation, St. Paul, MN) with solenoid valves (Lee Valves, Westbrook CT). Plates were left at room temperature for 10 min before imaging the ATP-coupled luminescence using a ViewLux microplate imager (PerkinElmer, Waltham, MA).
On the % scale 0 is the no-effect control and ±100 the full control effect.

SMILES | max response [%]
NS(=O)(=O)Cc1noc2ccccc12 | 2.97
Cn1c(=O)c2[nH]c(Br)nc2n(C)c1=O | -9.6
Cc1ncc(CO)c(C=O)c1O | 3.7
NC(=O)C1(N2CCCCC2)CCN(CCCC(=O)c2ccc(F)cc2)CC1 | 5.68
O=C1c2cccc3c2[C@H](CCC3)CN1[C@@H]1CN2CCC1CC2 | -11.9
O=S(c1cc(Cl)cc(Cl)c1O)c1cc(Cl)cc(Cl)c1O | -2.92
COc1cc(C)nc(-n2nc(C)cc2OC)n1 | 4.41
C=CCN1CCc2nc(N)sc2CC1 | 3.04
CC(=O)O[C@H]1C[C@@H]2CC[C@@H]3[C@H](CC[C@@]4(C)[C@H]3C[C@H]([N+]3(C)CCCCC3)[C@@H]4OC(C)=O)[C@@]2(C)C[C@@H]1N1CCCCC1 | -0.262
Cc1cc(C)cc(OCC2CNC(=O)O2)c1 (stereo not given) | 2.21
O=C1C(CCS(=O)c2ccccc2)C(=O)N(c2ccccc2)N1c1ccccc1 (stereo not given) | 4.22
CCCCOC(=O)CC(CC(=O)OCCCC)(OC(C)=O)C(=O)OCCCC | 0.604
CNCCCCOc1ccccc1Cc1ccccc1 | 9.62
CC(C)CCCC(C)N (stereo not given) | 22
CCCN(CCc1cccs1)[C@H]1CCc2c(O)cccc2C1 | 5.8
CCOCCn1c(N2CCCN(C)CC2)nc2ccccc21 | -16.6
C/C=C/C=N/NC(=O)c1ccncc1 | -15.9
CC[C@H](c1ccc(O)cc1)[C@@H](CC)c1ccc(O)cc1 | 5.55
COc1ccc(CCN(C)CCCN2CCc3cc(OC)c(OC)cc3CC2=O)cc1OC | -10.8
CCOC(=O)[C@@](C)(N)Cc1ccc(O)c(O)c1 | -9.02

SMILES | max response [%]
N#C/C(=C1\SCC(c2ccccc2Cl)S1)n1ccnc1 (stereo not given) | 0.837
CCOC(=O)[C@H](CCc1ccccc1)N[C@@H](C)C(=O)N1[C@H](C(=O)O)C[C@@H]2CCC[C@@H]21 | 3.06
CC(=O)NCCCCCC(=O)O | 0.772
COc1cc(C(=S)N2CCOCC2)ccc1O | 12.3
O=C(Nc1ccc([N+](=O)[O-])cc1)Nc1ccc([N+](=O)[O-])cc1 | -1.19
Cc1ccc(-c2ncc(Cl)cc2-c2ccc(S(C)(=O)=O)cc2)cn1 | -5.38
O=C(N/N=C/c1ccc([N+](=O)[O-])o1)c1ccc(O)cc1 | -13.9
CCCCCCCCCCCCCCCC(=O)O | 2.75
CC(C)(C)NC[C@H](O)COc1cccc2c1CCCC2=O | -2.09
C=C[C@@]1(C)CC(=O)[C@]2(O)[C@@]3(C)[C@@H](O)CCC(C)(C)[C@@H]3[C@H](O)[C@H](OC(C)=O)[C@@]2(C)O1 | -4.04
CN1CCC(OC(c2ccccc2)c2ccccc2)CC1 | -12.2
CCOC(=O)c1c(N)sc2c1CCN(Cc1ccccc1)C2 | -15.4
Cc1cc2c(OCC(CNC(C)(C)C)OC(=O)c3ccccc3)cccc2[nH]1 (stereo not given) | -8.32
COc1ccc(/C=N/NC(=O)c2ccncc2)cc1OC | 0.981
COc1ccccc1N1CCN(CCCCNC(=O)c2ccc(-c3ccc(C(C)=O)cc3)cc2)CC1 | -4.38
CCOc1ccc(NC(C)=O)cc1 | 8.88
NS(=O)(=O)c1cc2c(cc1Cl)NC(CC1CCCC1)NS2(=O)=O (stereo not given) | 7.67
C#C[C@]1(O)CC[C@H]2[C@@H]3CCC4=Cc5oncc5C[C@]4(C)[C@H]3CC[C@@]21C | -24
Cc1ccccc1OCC(O)CO (stereo not given) | 1.58
CCCCCCCCCCCCCCCCO | 19
